Source: PubChem BioAssay
A number with no mark means an inactive call. For some of these results: Measured potencies and affinities stand elsewhere. The source made the active and inactive calls. Unless noted, no rule for the calls is given here.

Key:
[1] = antimalarial activity against Dd2 strain (AID 2302;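 active = growth inhibition above 50% at the single 2 µM test dose, taken to imply half-maximal potency below 2 µM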;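 also: 0% = DMSO untreated growth and 100% = chloroquine plus artemisinin killed control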); conditions: P. falciparum Dd2 in RBCs, LDH growth readout, 72 h; at 2 µM; stronger effect = higher value
[2] = HepG2 cytotoxicity, primary screen, cytotoxicity control for P. falciparum antimalarial project, cell-based, ATP luminescence (AID 2303;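 active = inhibition above 50%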;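 also: 0% = DMSO wells and 100% = digitonin-killed cells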); conditions: HepG2 viability, 24-48 h, at 10 µM, stronger effect = higher value
[3] = biological target: L-lactate dehydrogenase (Plasmodium falciparum (isolate CDC / Honduras)) (UniProt Q27743); experiment: PfLDH activity inhibition – cell lysate, 3D7 strain, counter-screen for P. falciparum growth inhibition project (AID 2304);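 also: 0% = vehicle and 100% = reference inhibitor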; conditions: P. falciparum 3D7 crude extract, LDH APAD/NBT absorbance; at 2 µM; stronger effect = higher value
Sequence of L-lactate dehydrogenase (Plasmodium falciparum (isolate CDC / Honduras)) (Q27743 whole entry, looked up): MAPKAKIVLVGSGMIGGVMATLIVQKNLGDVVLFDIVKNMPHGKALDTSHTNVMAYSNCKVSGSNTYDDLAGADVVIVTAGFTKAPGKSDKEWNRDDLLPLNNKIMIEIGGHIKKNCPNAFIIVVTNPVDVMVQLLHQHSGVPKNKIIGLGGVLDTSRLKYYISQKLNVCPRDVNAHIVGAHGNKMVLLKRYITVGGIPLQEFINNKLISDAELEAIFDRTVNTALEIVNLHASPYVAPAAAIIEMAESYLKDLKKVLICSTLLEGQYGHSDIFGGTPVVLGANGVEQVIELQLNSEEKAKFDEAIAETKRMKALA

[4] = inhibition of 3D7 malaria parasite growth – strain 3D7 (AID 2306);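 also: 0% = DMSO wells and 100% = chloroquine plus artemisinin control wells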; conditions: P. falciparum 3D7 erythrocytic growth, LDH absorbance, 72 h; at 2 µM; stronger effect = higher value
[5] = biological target: Calcium-dependent protein kinase 1 (Plasmodium falciparum (isolate 3D7)) (UniProt P62344); experiment: PfCDPK1 kinase inhibitors, biochemical, TCAMS library (AID 1159585; cut-off not given, nearly all actives have IC50 up to about 0.98 µM;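 also: inhibitors leave more ATP so luminescence rises with inhibition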); conditions: recombinant PfCDPK1, Kinase-Glo ATP depletion luminescence
Sequence of Calcium-dependent protein kinase 1 (Plasmodium falciparum (isolate 3D7)) (P62344 whole entry, looked up): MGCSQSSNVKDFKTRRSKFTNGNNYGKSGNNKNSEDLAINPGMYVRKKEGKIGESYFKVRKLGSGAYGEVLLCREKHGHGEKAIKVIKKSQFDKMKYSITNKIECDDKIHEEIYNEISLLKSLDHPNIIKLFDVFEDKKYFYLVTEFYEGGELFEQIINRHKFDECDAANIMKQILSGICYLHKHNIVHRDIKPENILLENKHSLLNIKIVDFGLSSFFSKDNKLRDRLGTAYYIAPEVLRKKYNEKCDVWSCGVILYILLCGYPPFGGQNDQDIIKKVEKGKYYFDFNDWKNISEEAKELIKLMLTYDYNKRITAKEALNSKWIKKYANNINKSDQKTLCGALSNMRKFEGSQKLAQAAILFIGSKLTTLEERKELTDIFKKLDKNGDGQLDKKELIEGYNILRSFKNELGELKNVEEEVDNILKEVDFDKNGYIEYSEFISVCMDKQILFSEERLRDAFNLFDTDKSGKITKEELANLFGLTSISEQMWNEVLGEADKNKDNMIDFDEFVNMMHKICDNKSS

[6] = biological target: Plasmodium falciparum protein kinase 6 (PK6, PF3D7_1337100) (UniProt Q8IDW1); experiment: PfPK6 kinase inhibitors, biochemical, TCAMS library (AID 1159586); conditions: recombinant PfPK6, Kinase-Glo ATP depletion luminescence
Sequence of Plasmodium falciparum protein kinase 6 (PK6, PF3D7_1337100) (Q8IDW1 1-305): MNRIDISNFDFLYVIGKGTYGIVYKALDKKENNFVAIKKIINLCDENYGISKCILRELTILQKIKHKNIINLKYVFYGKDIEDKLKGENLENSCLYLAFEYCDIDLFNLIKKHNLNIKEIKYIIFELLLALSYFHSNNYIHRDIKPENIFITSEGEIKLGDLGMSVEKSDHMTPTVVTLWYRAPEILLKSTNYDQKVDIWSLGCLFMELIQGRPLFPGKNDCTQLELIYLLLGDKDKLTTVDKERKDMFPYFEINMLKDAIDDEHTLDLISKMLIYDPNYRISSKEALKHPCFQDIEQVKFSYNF

[7] = biological target: Protein kinase 7 (PK7), Plasmodium falciparum 3D7 (PF3D7_0213400) (UniProt Q7YTF7); experiment: inhibition of Plasmodium PK7 catalytic activity – biochemical, TCAMS antimalarial set, Kinase-Glo luminescence (AID 1159587); conditions: recombinant PfPK7, Kinase-Glo ATP depletion luminescence
Sequence of Protein kinase 7 (PK7), Plasmodium falciparum 3D7 (PF3D7_0213400) (Q7YTF7 1-343): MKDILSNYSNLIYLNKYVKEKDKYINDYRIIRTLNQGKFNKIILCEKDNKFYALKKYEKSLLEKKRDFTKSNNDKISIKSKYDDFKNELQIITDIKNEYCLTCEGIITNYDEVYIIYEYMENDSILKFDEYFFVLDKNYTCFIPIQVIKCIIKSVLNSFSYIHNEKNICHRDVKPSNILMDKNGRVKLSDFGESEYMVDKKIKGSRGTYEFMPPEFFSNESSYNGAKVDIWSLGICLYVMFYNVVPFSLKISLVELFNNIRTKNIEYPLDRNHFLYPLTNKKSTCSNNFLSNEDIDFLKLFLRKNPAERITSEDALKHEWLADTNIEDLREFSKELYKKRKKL

[8] = biological target: Calcium-dependent protein kinase 4 (Plasmodium falciparum (isolate 3D7)) (UniProt Q8IBS5); experiment: PfCDPK4 kinase inhibitors, biochemical, TCAMS library (AID 1159588; cut-off not given, nearly all actives have IC50 up to about 0.91 µM); conditions: recombinant PfCDPK4, Kinase-Glo ATP depletion luminescence
Sequence of Calcium-dependent protein kinase 4 (Plasmodium falciparum (isolate 3D7)) (Q8IBS5 whole entry, looked up): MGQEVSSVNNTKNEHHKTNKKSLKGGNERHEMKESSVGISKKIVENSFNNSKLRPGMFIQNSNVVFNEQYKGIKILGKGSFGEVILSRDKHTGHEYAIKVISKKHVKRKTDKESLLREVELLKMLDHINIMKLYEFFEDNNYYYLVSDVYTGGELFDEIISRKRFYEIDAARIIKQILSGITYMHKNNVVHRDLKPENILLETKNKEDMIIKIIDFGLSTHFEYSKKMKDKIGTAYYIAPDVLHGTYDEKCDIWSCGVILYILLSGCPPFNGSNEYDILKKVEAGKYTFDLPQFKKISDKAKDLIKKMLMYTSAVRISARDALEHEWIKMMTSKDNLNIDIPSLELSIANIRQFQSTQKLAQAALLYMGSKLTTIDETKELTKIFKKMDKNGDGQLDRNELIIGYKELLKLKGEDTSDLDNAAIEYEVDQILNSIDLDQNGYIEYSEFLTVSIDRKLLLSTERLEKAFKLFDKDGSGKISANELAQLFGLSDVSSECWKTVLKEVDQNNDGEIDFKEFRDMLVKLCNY

Row | SMILES | growth inhibition [1] | inhibition [2] | inhibition [3] [%] | growth inhibition [4] | outcome [5] | outcome [6] | outcome [7] | outcome [8]
1 | Cc1ccc(C(=O)NC2CCN(CCNC(=O)Nc3cc(C)nc4ccccc34)CC2)cc1 | 76% (active) | -12% | -8 | 98% (active) | inactive | inactive | inactive | inactive
2 | COc1ccc(CNC(=O)c2cnc3c(O)cccc3c2Nc2cccc(NC(=O)c3ccc(Cl)c([N+](=O)[O-])c3)c2)cc1 | 21% | 48% | 1 | 86% (active) | inactive | inactive | inactive | inactive
3 | OCCNc1nc(Nc2ccccc2)nc2ccccc12 | 61% (active) | 5% | 5 | 93% (active) | inactive | inactive | inactive | inactive
4 | COc1ccc(F)cc1-c1ccccc1CNC(=O)c1cnn(-c2ccc([N+](=O)[O-])cc2)c1C(F)(F)F | 75% (active) | -3% | -4 | 89% (active) | inactive | inactive | inactive | inactive
5 | CC(C)(C)c1cc(C(=O)Nc2ccc(C(=N)N)cc2)c(O)c(C(C)(C)C)c1 | 88% (active) | 4% | -2 | 101% (active) | inactive | inactive | inactive | inactive
6 | CC(C)CNCc1ccc(-c2ccccc2CNC2CCN(Cc3ccccc3)CC2)cc1 | 41% | 28% | -3 | 101% (active) | inactive | inactive | inactive | inactive
7 | CC(C)c1ccc(NC(=O)c2ccc(NCCCN(C)Cc3ccccc3)c([N+](=O)[O-])c2)cc1 | 35% | 21% | -2 | 101% (active) | inactive | inactive | inactive | inactive
8 | COc1cc2c(cc1OCCN1CCC(N3CCCCC3)CC1)N(C(=O)/C=C/c1ccccc1OC(F)(F)F)CC2 | 93% (active) | 64% (active) | -7 | 101% (active) | inactive | inactive | inactive | inactive
9 | CC[C@H](C)CNC(=O)c1ccnc(-c2ccc(CNC3Cc4ccccc4C3)cc2)c1 | 87% (active) | 18% | -3 | 102% (active) | inactive | inactive | inactive | inactive
10 | Cc1cccc2[nH]c(-c3cccc(-c4cccc(NC(=O)c5cnccc5C(F)(F)F)c4)c3)nc12 | 47% | 7% | -11 | 98% (active) | inactive | inactive | inactive | inactive
11 | CCc1c(CCNCCCCCCNCCc2ccccc2)ccc(OC)c1OC | 3% | 33% | -2 | 102% (active) | inactive | inactive | inactive | inactive
12 | CN(Cc1ccc(C#N)cc1)C1CCN(c2cc(NC(=O)c3cccc(F)c3)ccn2)CC1 | -9% | 9% | -2 | 83% (active) | inactive | inactive | inactive | inactive
13 | Oc1ccc2[nH]cc(C3CCN(CCCNCc4ccc(-c5ccccc5)cc4)CC3)c2c1 | -1% | 22% | -4 | 101% (active) | inactive | inactive | inactive | inactive
14 | Cc1csc(NC(=O)c2cn(-c3ccccc3)nc2-c2cccs2)n1 | 12% | -1% | 4 | 95% (active) | inactive | inactive | inactive | inactive
15 | CN1CCCC(CN2CCN(Cc3ccc(-c4ccc(-c5nc6ccc(F)cc6[nH]5)cc4)cc3)CC2)C1 (stereo not drawn) | 98% (active) | 90% (active) | -1 | 100% (active) | inactive | inactive | inactive | inactive
16 | CCOc1ccc(Cc2c(C)nc3nc(N)nc(N)c3c2C)cc1 | 7% | 63% (active) | 0 | 91% (active) | inactive | inactive | inactive | inactive
17 | CC(=O)c1ccc(-c2ccc(C(=O)NCCCCN3CCC(c4ccc5c(c4O)CCCC5)CC3)cc2)cc1 | 83% (active) | 87% (active) | 1 | 100% (active) | inactive | inactive | inactive | inactive
18 | CCCCN(CCCC)C(=O)CC(O)c1cc2c(Cl)cc(Cl)cc2c2cc(C(F)(F)F)ccc12 (stereo not drawn) | 68% (active) | -12% | -2 | 92% (active) | inactive | inactive | inactive | inactive
19 | CN1CCCN(Cc2ccc(-c3ccc(NC(=O)c4ccc(Cl)cc4)cc3)cc2)CC1 | 67% (active) | 58% (active) | 3 | 96% (active) | inactive | inactive | inactive | inactive
20 | COc1ccc(NC(=O)Nc2nc(-c3ccc(Cl)c(C)c3)cs2)cc1N1CCN(C)CC1 | 89% (active) | 9% | 0 | 99% (active) | inactive | inactive | inactive | inactive
21 | COc1cc(C)c(C(O)CNC(C)CCc2ccccc2)cc1C (stereo not drawn) | 98% (active) | 1% | -2 | 98% (active) | inactive | inactive | inactive | inactive

Row | SMILES | growth inhibition [1] | inhibition [2] | inhibition [3] [%] | growth inhibition [4] | outcome [5] | outcome [6] | outcome [7] | outcome [8]
22 | Cc1noc(C)c1-c1ccc2c(Nc3ccc(C#N)cc3)c(C(N)=O)cnc2c1 | 73% (active) | 6% | 7 | 97% (active) | inactive | inactive | inactive | inactive
23 | COc1cc2nc(-c3ccccc3)nc(N3CCN(C(=O)c4ccco4)CC3)c2cc1OC | 87% (active) | -7% | 7 | 89% (active) | inactive | inactive | inactive | inactive
24 | CCC(CC)CN1C(=O)C(c2ccccc2)(c2ccccc2)N=C1N | 81% (active) | 14% | -3 | 97% (active) | inactive | inactive | inactive | inactive
25 | CN(C)c1ccc(-c2ccc(C(=O)NC3CCN(Cc4ccc(C(C)(C)C)cc4)CC3)s2)cc1 | 59% (active) | 35% | -4 | 95% (active) | inactive | inactive | inactive | inactive
26 | CN1CCN(c2ccc(-c3cccc(NC(=O)c4cccc(Cl)c4)c3)nn2)CC1 | 37% | 5% | -2 | 94% (active) | inactive | inactive | inactive | inactive
27 | COC(=O)c1cccc(CNCc2cccc(-c3csc(-c4nc5ccccc5[nH]4)c3)c2)c1 | 44% | -7% | 0 | 102% (active) | inactive | inactive | inactive | inactive
28 | C[C@H]1CN(Cc2cccc(-c3cc(CNC(=O)c4cccc(CN5CCN(C/C=C/c6ccccc6)CC5)c4)ccc3F)c2)CCN1 | 46% | 98% (active) | -2 | 98% (active) | inactive | inactive | inactive | inactive
29 | CCCc1cc(N2CCC(c3ccccc3)(N3CCCCC3)CC2)nc(Nc2ccc(OC)cc2)n1 | 28% | 13% | 1 | 81% (active) | inactive | inactive | inactive | inactive
30 | CN1CCC(N2CCN(CCOc3cc(NC(=O)/C=C/c4ccccc4Cl)ccc3Br)CC2)CC1 | 99% (active) | 36% | -1 | 101% (active) | inactive | inactive | inactive | inactive
31 | CC(C)(CNCc1cc(Cl)cc(Cl)c1)c1nc(-c2ccc(Cl)c(O)c2)c(-c2ccnc(N)n2)[nH]1 | 2% | 54% (active) | -1 | 92% (active) | inactive | inactive | inactive | inactive
32 | NCC1CCCN1Cc1cccc(-c2ccc(-c3nc4ccccc4[nH]3)s2)c1 (stereo not drawn) | 66% (active) | 16% | 3 | 99% (active) | inactive | inactive | inactive | inactive
33 | O=C(/C=C/c1ccc(Cl)c(Cl)c1)NCCCCCN1CCCC(CNC(=O)Nc2ccc(Oc3ccccc3)cc2)C1 (stereo not drawn) | 6% | 26% | -2 | 99% (active) | inactive | inactive | inactive | inactive
34 | CCn1c(CN2CCN(Cc3ccccc3)CC2)nc2cc(NC(=O)c3cccs3)ccc21 | 95% (active) | 0% | 2 | 97% (active) | inactive | inactive | inactive | inactive
35 | Cc1cc(-c2cnc(N)c(-c3ccc(N4CCN(C)CC4)cc3)c2)cc(C)c1O | 99% (active) | 3% | -5 | 101% (active) | inactive | inactive | inactive | inactive
36 | Cc1ccc(Nc2nc(C)cc(N3CCN(CCc4ccccc4)CC3)n2)cc1 | 6% | 6% | -9 | 93% (active) | inactive | inactive | inactive | inactive
37 | O=C(Nc1ccc(Cn2nc(Cl)c(N3CCCNCC3)cc2=O)cc1)Nc1ccc(-c2ccccc2)cc1 | 36% | 89% (active) | 1 | 87% (active) | inactive | inactive | inactive | inactive
38 | COCC(C)n1c(C)cc(C(=O)CSc2nnc(Nc3ccccc3)s2)c1C (stereo not drawn) | 98% (active) | -5% | -6 | 97% (active) | inactive | inactive | inactive | inactive
39 | CS(=O)(=O)c1ccc(CCNCc2ccc(-c3ccc(CNC4CCN(Cc5ccccc5)CC4)cc3)nc2)cc1 | 100% (active) | 32% | 3 | 101% (active) | inactive | inactive | inactive | inactive
40 | Fc1ccc2nc(-c3ccc(-c4ccc(CN5CCN(c6cnccn6)CC5)cc4)s3)[nH]c2c1 | 98% (active) | 45% | 5 | 99% (active) | inactive | inactive | inactive | inactive
41 | O=C(Nc1ccc(OC2CCN(Cc3ccc(F)cc3)C2)cc1)c1cccs1 (stereo not drawn) | 92% (active) | 2% | 4 | 94% (active) | inactive | inactive | inactive | inactive
